# Compound activity (PubChem BioAssay)
# In the library only some 4.6% were active in any assay of this set; here they are far more common.
# tim10-1 inh = inhibits growth of tim10-1 mutant yeast; S. cerevisiae tim10-1 ts strain growth, BacTiter-Glo, 24 h; AID 463190; inhibition, % at 20 µM; 330,000 compounds, 2.2% hits;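 active means inhibition of at least 40%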;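 further: mutant grown at 25 °C; 0% = DMSO wells with yeast and 100% = wells holding no yeast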
# PfHsp90 yeast 2 = growth inhibition of yeast expressing Plasmodium Hsp90; S. cerevisiae expressing PfHsp90, BacTiter-Glo ATP, 48 h; yeast lacking PDR1 and PDR3 efflux regulators; inhibition, % at 9.4 µM; 310,000 compounds, 0.32% hits; AID 504621;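 active means every replicate shows inhibition above about 80%, whatever the replicate mean, limit read from the data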;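 further: 0% = DMSO neutral controls and 100% = 20 µM radicicol positive controls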
# TIM10 inh = TIM10 yeast growth inhibition; S. cerevisiae TIM10 strain growth, BacTiter-Glo luminescence, 24 h; inhibition, % at 10 µM; 330,000 compounds, 1.4% hits;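 active means inhibition of 40% or more at the single tested concentration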;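 further: wild-type TIM10 isogenic control strain grown at permissive 25 °C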
# tim23-1 inh = tim23-1 yeast growth inhibition; inhibition, % at 20 µM; S. cerevisiae tim23-1 growth, BacTiter-Glo luminescence, 24 h; 330,000 compounds, 1.3% hits; AID 463212;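 active means growth inhibition of the mutant yeast at or above 50%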;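 further: temperature-sensitive mutant grown at 25 °C; plate controls were DMSO-treated mutant yeast for no effect and medium wells lacking yeast for full effect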
# NLRP3 yeast inh = inhibitors of NALP3 inflammasome in yeast | Yeast reconstituted NLRP3/ASC/caspase-1, beta-gal luminescence, 24 h | inhibition, % at 10 µM | 330,000 compounds, 0.39% hits;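 active means inhibition of 50% or more; inactive means inhibition below 50%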;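 further: plate controls were induced DMSO wells for no effect and uninduced yeast grown without galactose for full effect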
# SKKanGAS inh = inhibitors of SKKanGAS S. pyogenes growth in kanamycin (SK-promoter or general growth effect); 300,000 compounds, 1.3% hits; BacTiter-Glo, 6 h; inhibition, % at 7.5 µM;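 active means mean replicate score, as percent of positive control median, at least 50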;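 further: strain carries kanamycin resistance gene driven by streptokinase promoter and grows in 40 µg/ml kanamycin; loss of luminescence reflects streptokinase promoter inhibition or plain growth inhibition; 0% = median of DMSO wells and 100% = positive control at its reference dose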
# Numbers without * were called inactive; nt = no result given.
SMILES,tim10-1 inh,PfHsp90 yeast 2,TIM10 inh,tim23-1 inh,NLRP3 yeast inh,SKKanGAS inh
COc1ccc(CC(=O)Nc2cc(Cl)ccc2C(=O)O)cc1,-2,-24,6,11,17,3
Cc1onc(-c2ccccc2)c1C(=O)NC(=S)NNC(=O)c1ccccc1O,9,101*,9,40,5,87*
Cc1onc(-c2c(F)cccc2Cl)c1C(=O)OCC(=O)Nc1cccc(S(=O)(=O)N(C)C)c1,nt,-10,nt,nt,nt,nt
C#Cc1ccc(CN2CCC(Oc3cc(C(=O)NC4CC4)ccc3OC)CC2)cc1,-6,6,-1,-7,4,-2
COC(=O)c1cccc(NC(=S)NCc2ccc(Cl)cc2)c1,37,3,28,-7,13,62*
CCn1cnc2c([N+](=O)[O-])c(NS(=O)(=O)c3ccc(C)cc3)ccc21,-26,-34,2,7,11,2
Cc1ccc(S(=O)(=O)N(C)c2ccc(OC(=O)c3cc(=O)[nH]c4ccccc34)cc2)cc1,13,nt,10,3,-14,nt
CSc1nc2nccc(-c3ccc(-c4ccccc4)cc3)n2n1,20,-11,12,15,-28,72*
COC(=O)c1ccccc1NC(=O)c1nc(S(=O)(=O)Cc2ccccc2)ncc1Cl,38,-5,28,38,8,58*
O=C(NNC1=C(C(=O)C(F)(F)F)CCC1)c1ccc(Br)cc1,0,130*,12,40,-3,106*
CC1CCc2c(sc(NC(=O)CSc3nc4c(c(C(F)(F)F)n3)CCc3ccccc3-4)c2C(N)=O)C1 (configuration not stated),14,6,-8,2,13,6
CCNC(=O)NC(=O)C(C)N1C(=O)NC(c2ccccc2)(c2ccccc2)C1=O (configuration not stated),0,-1,10,10,6,-3
CCCOc1ccc(C2C(C(=O)c3cc4ccccc4o3)=C(O)C(=O)N2c2cc(C)on2)cc1OC (configuration not stated),-6,-7,9,7,-6,98*
COc1ccc(-c2coc3c(C)c4oc(=O)c(CCC(=O)O)c(C)c4cc23)cc1,-1,30,18,20,-6,53*
COCCCN1C(=O)c2ccc(C(=O)OCC(=O)N3CCN(c4ccccc4)CC3)cc2C1=O,10,-4,-1,18,15,-6
O=C(NCC1CCCO1)C1CCCN(S(=O)(=O)c2ccc(Cl)cc2)C1 (configuration not stated),-18,-7,9,5,4,-2
O=C(NCC(=O)N1CCN(C(=O)c2ccccc2)CC1)c1ccc(Cl)cc1Cl,-4,-5,-12,3,11,nt
CCOc1nc(-c2ccccc2O)nc2ccccc12,-30,nt,-24,16,6,15
CCN(CC)CC#CCC(C)(c1ccccc1)c1ccccc1,7,5,17,5,26,2
Cc1cc(C)c(O)c(CN(C)Cc2cc(Cl)cc(Cl)c2O)c1,nt,-3,nt,nt,nt,nt
CCOC(=O)c1ccc(-c2ccc3c(=O)c4ccccc4n(C)c3c2)cc1F,-6,3,-13,-15,24,65*
CC(=O)N1CCN2C(=O)C1CCCC(=O)c1cc(C)ccc12 (configuration not stated),-12,-13,-4,-20,10,-4
C#CCN(CC=C)C(=O)c1ccc2nc(C3CCCCC3)oc2c1,31,-16,18,33,20,2
O=C(NC(=S)NCc1ccccc1)c1ccccc1Br,-3,-23,12,43,26,5
Cc1ccsc1C(=O)N/N=C/c1ccc2c(c1)OCO2,-8,2,21,34,10,20
SMILES,tim10-1 inh,PfHsp90 yeast 2,TIM10 inh,tim23-1 inh,NLRP3 yeast inh,SKKanGAS inh
COC(=O)c1cccc(Oc2cccc(C(F)(F)F)c2)n1,18,8,6,6,17,3
CCC(C)(C)n1nnnc1C(c1cccnc1)N1CCC(Cc2ccccc2)CC1 (configuration not stated),-56,83*,-45,-346,7,2
CC1CCCN(C(=O)c2ccc(Br)c(S(=O)(=O)N3CCOCC3)c2)C1 (configuration not stated),11,-4,7,28,2,nt
COc1ccc(-c2c(C#N)c(N)nc3sc(C(=O)c4ccccc4)c(N)c23)cc1,nt,6,nt,nt,nt,53*
O=S(=O)(NC1CCCCCC1)c1ccc(Br)s1,28,88*,5,13,50,6
Nc1c(Cl)cc(C2=NCCn3c2c2ccc([N+](=O)[O-])cc2[n+]3[O-])cc1Cl,24,-23,1,0,7,68*
CCC(C)Nc1nc(-c2ccccn2)nc2ccccc12 (configuration not stated),23,-2,14,-15,27,89*
O=C1C=C(Nc2cccc3cccnc23)c2ccccc2C1=O,13,-7,17,18,17,63*
COc1cc2cc(Oc3ccc4ccc(=O)oc4c3)c(=O)oc2cc1OC(C)=O,13,-17,8,14,6,46
Cc1c(NS(=O)(=O)c2cc(C(=O)NCC3CCCO3)cc(Cl)c2Cl)c(=O)n(-c2ccccc2)n1C (configuration not stated),-1,nt,-2,17,5,-1
COc1ccc(Cl)cc1NC(=O)CN(C)CC(=O)NC(C)c1ccccc1 (configuration not stated),1,17,13,19,17,1
O=C(/C=C/c1ccccc1)NC(NC(=S)Nc1ccc(Cl)cc1)C(Cl)(Cl)Cl (configuration not stated),17,35,-2,14,8,63*
C=Cn1cc[n+](CC(=O)c2ccc(-c3ccccc3)cc2)c1,-17,-6,-117,-84,13,-3
CC1CC(C)(C)NC(=S)N1CCC(=O)NCc1ccc(Cl)cc1 (configuration not stated),7,27,4,10,17,1
COc1ccc(N(CC(=O)Nc2ccccc2F)S(=O)(=O)c2ccc(C)c([N+](=O)[O-])c2)cc1,22,12,17,22,8,6
COc1ccccc1Sc1nc(-c2ccccn2)ncc1OC,19,35,-11,15,-6,83*
Cc1ccc(-c2csc(N3CCN(CCCn4c(C(F)(F)F)nc5ccccc54)CC3)n2)cc1,22,-6,10,4,0,16
COc1ccc(C2CC(c3ccc(Br)cc3)=NN2C(=O)CSC2=NN3CCCC(=O)N=C3S2)cc1 (configuration not stated),36,-11,30,37,10,-4
C(C#CCCCCCCCCC[n+]1ccccc1)#CCCCCCCCCC[n+]1ccccc1,nt,121*,nt,nt,nt,62*
